Sampled rows, rich in hits. Any-hit rate of the full collection: about 2.8%.
PI5P4Ka inh – qHTS for Inhibitors of phosphatidylinositol 5-phosphate 4-kinase (PI5P4K) | Phosphatidylinositol 5-phosphate 4-kinase type-2 alpha (Homo sapiens), P48426 | PI5P4Kalpha enzyme, ADP-Glo luminescence, 60 min; stronger effect = lower value | max response, % | hit rate 1.2% among 330,000 | AID 652105, 2013; active = max response of -50% or lower; inconclusive = between -30% and -50%; inactive = -30% or higher; note: value at the top dose of about 77 µM; % is set by controls: 0 for no effect and ±100 for the full control effect
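Human PI5P4Kalpha with substrate in 0.038 M HEPES pH 7.4, 0.28 mM EGTA, 0.1% CHAPS, 5% DMSO; reaction started with 5 microM ATP (final), 60 min at room temperature. ADP formed read by ADP-Glo luminescence.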
Pol beta inh – qHTS Assay for Inhibitors of DNA Polymerase Beta; Pol beta primer extension/strand displacement, fluorescence kinetic; AID 485314, 2010; P06746; Potency, µM (top dose mostly 114 µM), for inactives: at the highest dose activity change, negative = inhibition, usual class: inhibitors; hit rate 1.3% among 340,000; note: potency is the fitted concentration of half-maximal effect; % is set by controls: 0 for no effect and ±100 for the full control effect
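Enzyme-only controls used 10 nM Pol beta; buffer lacking enzyme served as negative control. Compound preincubated 15 min, then 50 nM substrate added; 0 and 10 min reads at room temperature.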
POLH inh – qHTS for Inhibitors of Polymerase Eta | Potency, µM (series often up to 114 µM), for the others: at the top dose activity change, negative = inhibition, usual class: inhibitors | hit rate 1.2% among 390,000 | recombinant Pol eta, fluorescent DNA replication assay | AID 588591, 2011 | DNA polymerase eta (Homo sapiens), Q9Y253; note: potency is the fitted concentration of half-maximal effect; % is set by controls: 0 for no effect and ±100 for the full control effect
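Pol eta (10 nM) was preincubated with compounds for 15 min at room temperature, after which fluorescent replication substrate (50 nM final) was added to start the reaction. Fluorescence was read kinetically at 0 and 10 min.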
WRN helicase inh – qHTS for Inhibitors of WRN Helicase; Bifunctional 3'-5' exonuclease/ATP-dependent helicase WRN (Homo sapiens), Q14191; WRN helicase unwinding, fluorescent forked duplex, kinetic; Potency, µM (titrated, usually from 114 µM), for the others: top-dose activity change, negative = inhibition, usual class: inhibitors; hit rate 0.46% among 360,000; note: potency is the fitted concentration of half-maximal effect; % is set by controls: 0 for no effect and ±100 for the full control effect; nearly all actives have a fitted effect of over 55% in size
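Kinetic fluorescence helicase assay: unwinding of a quenched forked DNA duplex (100 nM final) with 2 mM ATP final raises red fluorescence (525/598 nm). Compounds sat 15 min at room temperature with 20 nM WRN beforehand.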
POLK inh – qHTS for Inhibitors of Polymerase Kappa | Potency, µM (doses to about 107 µM), for inactives: top-dose activity, negative = inhibition, most hits filed as inhibitors | purified Pol kappa, fluorescent DNA synthesis assay, 10 min | hit rate 0.53% among 400,000 | DNA polymerase kappa (Homo sapiens), Q9UBT6; note: potency is the fitted concentration of half-maximal effect; % is set by controls: 0 for no effect and ±100 for the full control effect
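Here, compound and 10 nM enzyme are combined for 15 min at room temperature; adding 50 nM substrate (final) starts DNA synthesis, tracked by fluorescence at 0 and 10 min against buffer-only wells.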
POLI inh – qHTS for Inhibitors of Polymerase Iota; DNA polymerase iota (Homo sapiens), Q9UNA4; Pol iota fluorescent replication assay, 10 min; Potency, µM (doses to about 115 µM), for the others: at the highest dose activity, negative = inhibition, actives largely listed as inhibitors; hit rate 1% among 390,000; AID 588590, 2011; note: potency is the fitted concentration of half-maximal effect
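Pol iota at 10 nM preincubated 15 min with compounds at room temperature; reaction started with fluorescent substrate, 50 nM final. Fluorescence read kinetically at 0 and 10 min; buffer-only wells as negative control.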
ADP-Glo counter – qHTS for Inhibitors of PI5P4K: ADP-Glo counter assay. 1,100 tested, under 10 active. shares compounds with PI5P4Ka inh. Potency, µM (top dose mostly 76.9 µM), without a hit: at the highest dose activity change, negative = inhibition, most hits filed as inhibitors. ADP-Glo detection counter-screen, luciferase luminescence, no enzyme
Numbers without * were called inactive; ? = inconclusive; . = no result shown; [ ] = remark or other dose. Unless noted, calls come from the whole dose curve; as a rule, active = well fitted curve in the direction sought with a large enough effect; inconclusive = small, poorly fitted or top-dose-only effect, or another doubt; inactive = no such curve, though single readings can be large; an effect the other way counts as inactive or inconclusive.

SMILES	PI5P4Ka inh	Pol beta inh	POLH inh	WRN helicase inh	POLK inh	POLI inh	ADP-Glo counter
O=C(CN1C(=O)COc2ccc(S(=O)(=O)NC3CCCC3)cc21)NCc1ccccc1Cl	.	0.0%	-10.1%	.	7.2%	2.4%	.
CCCCCCCCN1C(=O)[C@H](CC(=O)NCc2cccs2)C[C@@]2(C(=O)OC)CC(C)(C)CC=C12	2.0	.	.	-15.0%	.	.	.
CCOc1cc2c(C#N)c(N3CCOCC3)nc(N)c2c(N)n1	-7.0	81.9%	-1.9%	-5.0%	-4.7%	-3.5%	.
O=C(O)c1cccc(-n2c(O)c(C=C3N=c4ccccc4=N3)sc2=S)c1	-0.2	10.4%	?	-20.1%	-6.7%	-12.9%	.
CCCN(c1ccccc1F)S(=O)(=O)c1cc(-c2cc(C)no2)ccc1C	.	-1.0%	-15.6%	.	-2.0%	14.1%	.
Cc1ccc(Nc2nnc(SCC(=O)NCc3ccco3)s2)cc1	-52.3*	10µM*	?	-16.2%	?	-20.6%	5.0%
COc1ccc(Nc2ccccc2C(=O)O)cc1	-63.5*	-1.1%	3.3%	-9.5%	-17.8%	?	6.4%
CC1(C)Cc2cccc(OCC(=O)NCCOc3ccccc3)c2O1	-50.7*	33.6%	-19.7%	-6.1%	0.0%	81.5%	-7.9%
CC(=O)Nc1nonc1-c1nnc(SCC(=O)Nc2ccc(C)cc2)n1-c1ccccc1	.	15.6%	-1.0%	.	1.7%	-16.6%	.
O=C(Nc1nnc(SCc2ccc(Cl)cc2)s1)c1ccco1	-56.5*	16.8%	-9.9%	-4.0%	-0.7%	?	4.3%
COc1ccc(-c2nc3sc(CCNS(=O)(=O)c4c(C)cc(C)cc4C)c(C)n3n2)cc1	.	4.1%	-9.6%	.	-11.6%[60.1 µM]	9.2%	.
CC1CCCC(C)N1C(=O)COC(=O)CN1C(=O)c2ccccc2C1=O (stereo not given)	-3.3	.	-14.8%	2.6%	-9.0%	55.7%	.
O=C(NCc1cc([N+](=O)[O-])ccc1O)c1cccc(NS(=O)(=O)c2ccccc2)c1	-65.6*	3.4%	-17.4%	?	0.8%	16.8%	2.2%
O=C(NCCCCc1ccccc1)c1cccc(NC(=O)C2CC2)c1	-53.3*	.	-6.8%	3.7%	1.7%	-21.4%	-1.2%
CCCCCCCCC(C)O (stereo not given)	.	.	.	.	-9.1%[12 µM]	.	.
CC(C)(C)NC[C@H](O)CSc1nc(-c2ccc(C(N)=O)s2)cs1	.	.	.	.	-1.3%[19.4 µM]	.	.
O=S(=O)(Nc1ccc(-c2nc3cccnc3s2)cc1)c1ccc(Cl)s1	-61.7*	-24.9%	?	-0.2%	-6.1%	2.1%	-5.3%
CCOC(=O)c1[nH]c(C)c(C(=O)NC(CC)Cc2ccccc2)c1C (stereo not given)	.	5.2%	-3.8%	.	-6.3%	20.6%	.
